A selection: hits, their analogues and other compounds. The true share with any hit is near 1.2%.
GSH fluor: GSH bead compound fluorescence profile; fluorescence (KMESF) at 10 µM; 0.25% of 190,000 active; GSH beads flow cytometry, compound fluorescence 488/530 nm; active compounds read high; in the data active = fluorescence above about 89;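 also: glutathione beads carrying GST-tagged Bcl family fusion proteins plus one bare bead set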
RGS4-Gao reg: human RGS4-Galphao interaction regulation; P09471; Multiplexed bead flow cytometry, RGS4-Galphao binding; actives lie on both sides; binding response (% of control), % at 10 µM; 0.33% of 220,000 active; AID 1415; in the data active = binding response below about 49% or above about 150%; inactive = in between;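 also: fluorescent Galphao activated with aluminum fluoride binding bead-coupled RGS4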
Target sequence (P09471 whole entry, looked up): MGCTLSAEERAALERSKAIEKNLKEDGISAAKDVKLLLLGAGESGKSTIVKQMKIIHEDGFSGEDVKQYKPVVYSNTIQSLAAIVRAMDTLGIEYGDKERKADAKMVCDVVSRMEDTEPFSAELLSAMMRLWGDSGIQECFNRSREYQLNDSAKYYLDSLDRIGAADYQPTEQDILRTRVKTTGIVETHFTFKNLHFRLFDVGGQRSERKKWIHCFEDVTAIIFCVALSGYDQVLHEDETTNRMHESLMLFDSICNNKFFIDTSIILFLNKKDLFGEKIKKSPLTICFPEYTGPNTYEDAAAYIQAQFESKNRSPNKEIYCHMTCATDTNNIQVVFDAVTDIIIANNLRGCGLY
Avidin bead fluor: avidin bead compound fluorescence profile | Avidin beads, compound fluorescence 488/530 nm, flow cytometry; active compounds read high | fluorescence (KMESF) at 10 µM | 0.38% of 220,000 active; in the data active = fluorescence above about 47
RGS8-Gao: modulates binding of RGS8 to human Galphao. P09471. multiplexed bead flow cytometry; actives lie on both sides. response (percent of control binding), % at 10 µM. 0.34% of 220,000 active. AID 1423; in the data active = response below about 60% or above about 140%; inactive = in between;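 also: Galphao activated as the GDP aluminium fluoride complex binding bead-coupled RGS8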
RGS16-Gao: RGS16-Galphao interaction regulator (human). O15492+P09471. bead-based flow cytometry RGS16-Galphao binding, fluorescence; actives lie on both sides. binding response (% of control), % at 10 µM. 0.38% of 220,000 active;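 also: Galphao activated by GDP with aluminum fluoride before binding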
Target sequence (O15492 whole entry, looked up): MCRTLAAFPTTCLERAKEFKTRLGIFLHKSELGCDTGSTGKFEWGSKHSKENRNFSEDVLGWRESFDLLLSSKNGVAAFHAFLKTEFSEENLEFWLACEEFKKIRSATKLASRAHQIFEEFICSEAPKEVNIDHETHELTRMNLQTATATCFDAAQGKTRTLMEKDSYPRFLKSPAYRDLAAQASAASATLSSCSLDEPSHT
Target sequence (P09471 whole entry, looked up): as the sequence (P09471 whole entry, looked up) above
RGS7-Gao: human RGS7-Galphao interaction regulation; P09471; Multiplexed bead flow cytometry, RGS7-Galphao binding; actives lie on both sides; binding response (% of control), % at 10 µM; 0.35% of 220,000 active; AID 1439; in the data active = binding response below about 49% or above about 150%; inconclusive = no clear call, values can overlap the other calls; inactive = in between;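 also: fluorescent Galphao held in activated GDP-AlF4 state binding bead-coupled RGS7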
RGS4-Gao HTS: RGS4-Galphao interaction regulator (human) | shares compounds with RGS16-Gao | multiplexed bead flow cytometry, RGS–Galpha-o binding | RGS4–Galpha-o binding response, % at 10 µM | 99% of 1,600 active | AID 1504;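 also: fluorescently labeled Galpha-o bound to GDP with aluminium fluoride binding biotinylated RGS beads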
Biotin-avidin: interferes with biotinylated probe binding to avidin beads | shares compounds with RGS16-Gao | streptavidin beads, fluorescein-biotin binding, flow cytometry | inhibition, % at 10 µM | 1,700 tested, under 10 active | AID 1783;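 active = inhibition above 50%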;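 also: median green fluorescence of gated singlet beads compared with DMSO control wells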
RGS8-Gao single: RGS8-Galphao interaction regulation, single point confirmation; binding response (% of control), % at 10 µM; shares compounds with RGS16-Gao; 3% of 1,700 active; bead-based flow cytometry RGS8-Galphao binding, fluorescence; actives lie on both sides; AID 1836; in the data active = binding response below about 72% or above about 130%; inactive = in between;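 also: Galphao activated as GDP AlF4 complex before binding bead RGS8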
RGS7-Gao single: confirmation of regulators of human RGS7-Galphao interaction | response (percent of control binding), % at 10 µM | shares compounds with RGS16-Gao | 7.8% of 1,700 active | bead-based flow cytometry RGS7-Galphao binding; actives lie on both sides; in the data active = response below about 75% or above about 130%; inactive = in between;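 also: fluorescent Galphao activated with GDP and aluminum fluoride binding bead-coupled RGS7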
RGS16-Gao conf: confirmation of regulators of human RGS16-Galphao interaction | 4% of 1,700 active | response (% of control binding), % at 10 µM | shares compounds with RGS16-Gao | bead-based flow cytometry, RGS16-Galphao binding; actives lie on both sides; in the data active = response below about 74% or above about 130%; inactive = in between;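 also: Galphao activated as the GDP aluminium fluoride complex binding bead-coupled RGS16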
RGS4-Gao confirm: RGS4-Galphao interaction regulation, single point confirmation; shares compounds with RGS16-Gao; RGS4-Galphao binding, multiplexed bead flow cytometry; actives lie on both sides; binding response (% of control), % at 10 µM; 4% of 1,700 active; AID 1840; in the data active = binding response below about 74% or above about 130%; inactive = in between
RGS19-Gao single: RGS19-Galphao interaction regulation, single point confirmation; shares compounds with RGS16-Gao; bead-based flow cytometry RGS19-Galphao binding; actives lie on both sides; response (percent of control binding), % at 10 µM; 5% of 1,700 active; in the data active = response below about 50% or above about 160%; inactive = in between
Of the large screens only hits and unclear results are named; the others gave an inactive call (follow-up assays come after a bar, where shown); [ ] = dose if it differs, or a comment. Unless noted, no rule for the calls is given here.

COc1ccc(C2N=C(N)N=C(N)N2c2ccccc2OC)cc1OC (stereo unspecified)	none
CCc1cc(C(=O)N=Nc2c(O)[nH]c3c(Br)cc(Br)cc23)c2ccccc2n1	none
COc1ccc(-n2nc(C(=O)NCC(=O)N3CCN(c4ccccn4)CC3)c3ccccc3c2=O)cc1Cl	none
CO/N=C/C(=N\Nc1ccc(C)cc1)C(=O)c1ccc(OC)cc1	none
COC(=O)c1c(-c2ccc(C(C)(C)C)cc2)csc1NC(=O)C1C2CCC(O2)C1C(=O)O (stereo unspecified)	RGS16-Gao 5.6 | RGS4-Gao HTS 94 | Biotin-avidin inactive | RGS8-Gao single inactive | RGS7-Gao single 135[activator] | RGS16-Gao conf 73 | RGS4-Gao confirm inactive | RGS19-Gao single inactive
Oc1[nH]c(N=C2N=c3ccccc3=N2)c2ccccc12	RGS4-Gao reg 35, RGS8-Gao 57, RGS7-Gao inconclusive (no result: GSH fluor) | Biotin-avidin inactive | RGS8-Gao single inactive | RGS7-Gao single inactive | RGS16-Gao conf inactive | RGS4-Gao confirm inactive | RGS19-Gao single inactive
COC(=O)CSc1nc(C)c2c(n1)CCCC2	none
CCOC(=O)c1ccc(NC(=O)c2ccc(CN3CCOCC3)cc2)cc1	none
Cn1cc([N+](=O)[O-])c(C(=O)NCc2ccccc2)n1	RGS7-Gao inconclusive (no result: GSH fluor)
CC1(C)Cc2c(sc(NC(=O)c3ccco3)c2C#N)CO1	RGS4-Gao reg -105, RGS8-Gao 2.6, RGS16-Gao -105, RGS7-Gao -35 (no result: Avidin bead fluor) | Biotin-avidin inactive | RGS8-Gao single inactive | RGS7-Gao single inactive | RGS16-Gao conf inactive | RGS4-Gao confirm inactive | RGS19-Gao single inactive
COC(=O)c1ccc(N=CC2=C(O)CC(c3ccccc3)CC2=O)cc1 (stereo unspecified)	RGS7-Gao inconclusive (no result: GSH fluor)
CC(=Nc1ccccc1)Nc1ccccc1	RGS8-Gao 159[activator] (no result: RGS16-Gao) | RGS4-Gao HTS 144 | Biotin-avidin inactive | RGS8-Gao single inactive | RGS7-Gao single inactive | RGS16-Gao conf inactive | RGS4-Gao confirm inactive | RGS19-Gao single inactive
O=C1CCCc2ccccc2N1Cc1cccc(F)c1	none
CCNC(=S)NNC(=O)c1cc(-c2ccc(OC)cc2)nc2ccccc12	none
Cc1ccc(C2=Nc3ccccc3SC(c3cccc([N+](=O)[O-])c3)C2)cc1 (stereo unspecified)	RGS7-Gao inconclusive (no result: GSH fluor)
O=C(NCC(c1ccco1)N1CCCCC1)c1ccc2c(c1)S(=O)(=O)c1ccccc1C2=O (stereo unspecified)	none
COc1ccccc1NC(=O)Cn1cnc2c(nnn2-c2ccc(C)cc2)c1=O	RGS7-Gao 154[activator] | RGS4-Gao HTS 104 | Biotin-avidin inactive | RGS8-Gao single inactive | RGS7-Gao single inactive | RGS16-Gao conf inactive | RGS4-Gao confirm inactive | RGS19-Gao single inactive
O=C(c1cccc(C(F)(F)F)c1)N1CCc2c([nH]c3ccccc23)C1C(F)(F)F (stereo unspecified)	RGS7-Gao inconclusive (no result: GSH fluor)
COc1cc(C(=S)N2CCOCC2)ccc1OC(=O)c1cc([N+](=O)[O-])c(C)c([N+](=O)[O-])c1	RGS16-Gao 6.2 | RGS4-Gao HTS 86 | Biotin-avidin inactive | RGS8-Gao single inactive | RGS7-Gao single inactive | RGS16-Gao conf inactive | RGS4-Gao confirm inactive | RGS19-Gao single inactive
CC(C)(C)c1ccc(C(=O)NC(Cc2ccccc2)C(=O)O)cc1 (stereo unspecified)	none
CCN(N=O)[C@@H](Cc1ccccc1)CN(N=O)[C@@H](Cc1ccccc1)CN(C)N=O	RGS4-Gao reg 29.5, RGS8-Gao 29.3, RGS16-Gao 20.8, RGS7-Gao 17.1 | Biotin-avidin inactive | RGS8-Gao single inactive | RGS7-Gao single inactive | RGS16-Gao conf inactive | RGS4-Gao confirm inactive | RGS19-Gao single inactive
O=C(NCCCN1CCOCC1)c1ccc2c(c1)N(Cc1ccccc1)CCS2	RGS7-Gao inconclusive (no result: GSH fluor)
CC(=O)Nc1ccccc1-c1nc2ccc(C(=O)N3CCN(c4cc(C)ccc4C)CC3)cc2[nH]c1=O	Avidin bead fluor 78, RGS7-Gao 168.5[activator] | RGS4-Gao HTS 110.7 | Biotin-avidin inactive | RGS8-Gao single inactive | RGS7-Gao single 73.5 | RGS16-Gao conf inactive | RGS4-Gao confirm inactive | RGS19-Gao single inactive
O=C(CN1CCC(n2nnc3cc(F)ccc32)CC1)Nc1ccc2c(c1)CCC2	none (no result: RGS4-Gao reg, Avidin bead fluor, RGS8-Gao, RGS16-Gao, RGS7-Gao) | Biotin-avidin inactive | RGS8-Gao single inactive | RGS7-Gao single inactive | RGS16-Gao conf inactive | RGS4-Gao confirm inactive | RGS19-Gao single inactive
O=C(NCCCc1nc2ccccc2[nH]1)c1ccc(F)cc1	none
COc1cc(OC)cc(-c2nc(-c3ccccc3OC)no2)c1	RGS4-Gao reg 0.9, RGS8-Gao 13.6, RGS16-Gao 3.8, RGS7-Gao 10.1 | Biotin-avidin inactive | RGS8-Gao single inactive | RGS7-Gao single inactive | RGS16-Gao conf inactive | RGS4-Gao confirm inactive | RGS19-Gao single inactive
Cc1ccccc1CSc1nn2c(=O)c(C)nnc2s1	RGS7-Gao 211.2[activator] | RGS4-Gao HTS 115.6 | Biotin-avidin inactive | RGS8-Gao single inactive | RGS7-Gao single inactive | RGS16-Gao conf inactive | RGS4-Gao confirm inactive | RGS19-Gao single inactive
CCOC(=O)COc1nc(-c2ccc(Cl)cc2)cc(-c2ccco2)c1C#N	RGS4-Gao reg 177[activator], Avidin bead fluor 82, RGS7-Gao inconclusive (no result: GSH fluor) | Biotin-avidin inactive | RGS8-Gao single inactive | RGS7-Gao single inactive | RGS16-Gao conf inactive | RGS4-Gao confirm inactive | RGS19-Gao single inactive
CC(=O)NC(CC(=O)Nc1cccc(S(=O)(=O)N2CCCCC2)c1)c1ccccc1 (stereo unspecified)	none
Cc1c(Cl)cccc1NC(=S)N1CCN(Cc2ccccc2)CC1	none | Biotin-avidin inactive | RGS8-Gao single inactive | RGS7-Gao single inactive | RGS16-Gao conf inactive | RGS4-Gao confirm inactive | RGS19-Gao single inactive
COc1ccc(S(=O)(=O)N2CCC(N3CCCCC3)CC2)cc1	none
Cc1ccc(S(=O)(=O)Nc2c(C)nn(C)c2C)cc1	RGS16-Gao -95 | RGS4-Gao HTS 66 | Biotin-avidin inactive | RGS8-Gao single inactive | RGS7-Gao single inactive | RGS16-Gao conf inactive | RGS4-Gao confirm inactive | RGS19-Gao single inactive
CCOC(=O)c1ccc(NCn2c(=O)oc3ccccc32)cc1	RGS16-Gao -14.5 | RGS4-Gao HTS 96.8 | Biotin-avidin inactive | RGS8-Gao single inactive | RGS7-Gao single inactive | RGS16-Gao conf inactive | RGS4-Gao confirm inactive | RGS19-Gao single inactive

Screens (PubChem BioAssay)
